Our source for the inhibition values is PubChem BioAssay AID1159606 (Sanford-Burnham Center for Chemical Genomics, 2016).

Usually inhibition stands for the relative decrease from the control value, in per cent.

The structures appear in SMILES notation. Where “and” joins values, the source holds several entries; their conditions need not be identical. Equal values may be shown once. The whole screen tested about 360,000 compounds, of which about 7,300 (2%) were called active. The sample holds actives, similar compounds and a random draw of the others, so the mix is not that of the screen. Values without a mark were called inactive. Cut-off read from the data, not from the text of the source: active = inhibition above about 50%; inactive = the rest.

The nature of the assay: blockers of TWEAK-induced Fn14 reporter activity – luciferase reporter cells, uHTS, primary screen (AID 1159606). The following applies: TWEAK-stimulated Fn14 reporter cells, luciferase luminescence, 8 h; at 10 µM; hits give high values. For orientation: A reporter such as luciferase makes a cellular process visible.
For `Cc1ccc2nc(SC(C)C(=O)NCc3ccco3)[nH]c2c1` (configuration not stated), the inhibition is 46%.

For `Brc1ccccc1/C=N/Nc1nc2ccccc2o1`, the inhibition is -8.62%.

Consider `c1ccc2c(C[n+]3csc4ccccc43)cccc2c1`, for which the inhibition was -11.1%.

As for `NC(=O)c1nnsc1-c1ccc(-c2snnc2C(N)=O)cc1`, the inhibition is 16.3%.

Take `Cc1cc(C)c(C)c(S(=O)(=O)Nc2ccc(O)cc2)c1C`: the inhibition is 22.9%.

For the compound `CC(C)Oc1ccc(Cc2n[nH]c(=S)n2Cc2ccccc2)cc1Cl`, the inhibition was 92.2% (active).

For the compound `CC1CCCN(c2ccc(C(=O)NCCc3ccccc3)cn2)C1` (configuration not stated), the inhibition was 6.92%.

Consider `Cc1oc2cc(Br)c(O)c(Br)c2c1C(=O)c1ccccc1`, for which the inhibition was -24.8%.

Turning to `COc1ccccc1-n1c(SCC(=O)Nc2ccc(Cl)cc2)nc(O)c(Cc2ccccc2)c1=O`, the inhibition is -7.18%.

Turning to `C#CCNC(=O)C[C@@H]1C[C@@]2(C(=O)OCC)CCCC=C2N(Cc2ccco2)C1=O`, the inhibition is -4.62%.

Regarding `COc1cc(C(F)(F)F)nc2c(Br)c(C(C)(C)C)nn12`, the inhibition was 15.2%.

For `NS(=O)(=O)c1ccc(NC(=O)COC(=O)c2c3c(nc4ccccc24)/C(=C\c2ccc4c(c2)OCO4)CCC3)cc1`, the inhibition was 55.8% (active).

With `CC1CCN(C(=O)c2cccc(S(=O)(=O)N3CCCc4ccccc43)c2)CC1`, the inhibition is -0.65%.

Regarding `CCOc1ccc(NC(=S)N2CCC(NC(=O)c3ccccc3)CC2)cc1`, the inhibition was -4.25%.

For the compound `Cc1cc(C(C)(C)C)cc(C)c1N`, the inhibition is -8.01%.

Consider `Cc1ccc(-c2cc(=O)[nH]c(NCc3ccccc3)n2)cc1`, for which the inhibition was 9.23%.

In the case of `COC(=O)c1ccc(OC(=O)c2nn(C)cc2Cl)c(OC)c1`, the inhibition was -9.75%.

On to `O=C(Nc1nc2ccc([N+](=O)[O-])cc2s1)c1ccc(S(=O)(=O)N2CCCc3ccccc32)cc1`, for which the inhibition was 64.6% (active).

Consider `CCOC(=O)Cc1ncccc1C(=O)Nc1ccc(OC(F)(F)F)cc1`, for which the inhibition is -7.78%.

As for `Cc1nc2ccc(NC(=O)N3CCC(c4ccccc4)C3)cc2nc1C` (configuration not stated), the inhibition is 0.79%.

Take `CSc1nnc(SCc2nc3sc(C(=O)O)c(C)c3c(=O)[nH]2)s1`: the inhibition is 15.4%.

As for `COc1ccccc1N1CCN(C(=O)CCS(=O)(=O)c2ccc3c(c2)NC(=O)C(C)S3)CC1` (configuration not stated), the inhibition is 21.7%.

As to `CN(C)c1ccnc2sc3c(=O)n(Cc4ccccc4)cnc3c12`, the inhibition was 69.3% (active).

For the compound `CC(C)CCOc1ccc(C(=O)C[N+]2(C)CCOCC2)cc1`, the inhibition is -7.15%.

On to `CCCOc1ccc(F)cc1-c1cc(C(=O)Nc2ccc(F)c(Cl)c2)[nH]n1`, for which the inhibition is 76.2% (active).

In the case of `Cc1cnc(NC(=O)c2ccccn2)s1`, the inhibition was 55.5% (active).

On to `CC1Cc2[nH][nH]c(=O)c2C(C2CCCC2)O1` (configuration not stated), for which the inhibition is -6.62%.

As to `COc1cccc(CNc2nc(NCc3ccccc3OC)nc3ccsc23)c1`, the inhibition was 63.1% (active).

With `C=CCNc1nnc(SCC(=O)N2CCCCC2)c2ccccc12`, the inhibition was 16.3%.

For `COc1ccc(NC(=O)c2ccccc2CC[N+](=O)[O-])cc1`, the inhibition is 2.4%.

Take `CS(=O)(=O)Nc1cccc(-c2cn3ccccc3n2)c1`: the inhibition was -6.02%.

Take `COC(=O)[C@]12CCCCC=C1N(CCC1=CCCCC1)C(=O)[C@H](CC(=O)NCC1CCCCC1)C2`: the inhibition is 9.77%.

In the case of `CCC1(c2ccccc2)NC(=O)N(CC(=O)c2ccc3c(c2)OCO3)C1=O` (configuration not stated), the inhibition is 1.98%.

`Cc1ccc(C(=O)Nc2ccc3c(c2)OCCO3)cc1S(=O)(=O)N1CCOCC1`: the inhibition was -15.2%.

On to `N#Cc1ccc(-c2ccc(F)cc2)nc1Sc1ccccc1`, for which the inhibition was -0.84%.

With `COc1ccc2occ(C(=O)c3ccc(N=C(C)N(C)C)cc3)c2c1`, the inhibition was -30.2%.

Turning to `COc1ccc(NC(=O)/C(Cl)=C(/Cl)S(=O)Cc2ccc(C)cc2)cn1` (configuration not stated), the inhibition is 97.5% (active).

Consider `CC1CCC(NC(=O)CN(C)S(=O)(=O)c2ccc3c(c2)c(=O)n(C)c(=O)n3C)CC1` (configuration not stated), for which the inhibition is -18.7%.

Consider `O=C(Nc1ccc(NC(=O)c2cccs2)cn1)c1ccco1`, for which the inhibition is 57.4% (active).

Regarding `CCN1C[C@@H]2[C@@H]3C(=O)N(C)C(=O)[C@@H]3[C@](C)(C1=O)N2C(=O)c1ccccc1`, the inhibition is 11.5%.

With `Cn1c2c(c(=O)n(C)c1=O)C(c1cccc([N+](=O)[O-])c1)Nc1ccccc1O2` (configuration not stated), the inhibition was -3.73%.

Take `Cc1ccc(Cc2c(-c3ccccc3)nc3ccc(Cl)cn23)cc1`: the inhibition was -20.8%.

For the compound `O=C(NC(=O)c1ccccc1)Nc1ccccc1O`, the inhibition was 50.8% (active).

Consider `CN(C)CCCOc1ccc(-c2ccc3nccn3c2)cn1`, for which the inhibition was -18.9%.

Take `COC(=O)c1cc(NC2c3ccccc3C(=O)N2c2ccc(Cl)cn2)cc(C(=O)OC)c1` (configuration not stated): the inhibition is -15.2%.

For `Cc1cc(OCCOc2cccc3cccnc23)c(C)cc1Cl`, the inhibition was -15.2%.

As for `Cc1nccn1-c1ccc(NC(=O)[C@H]2O[C@@H](n3ccc(=O)[nH]c3=O)[C@H](O)[C@@H]2O)cc1`, the inhibition was -4.03%.

Turning to `CCn1c(Cc2ccc(OC)cc2)nnc1SCC(=O)Nc1ccc(N2CCOCC2)cc1`, the inhibition was 4.78%.

On to `C[C@@H]1CN([C@@H](C)CO)C(=O)c2cc(NS(C)(=O)=O)ccc2O[C@@H](C)CCCCO[C@H]1CN(C)C(=O)Nc1ccc2c(c1)OCO2`, for which the inhibition is -5.22%.

In the case of `O=C1OCCOC2CCCc3oc(-c4ccccc4)c1c32` (configuration not stated), the inhibition is 16.6%.

Regarding `O=C(NC(=S)Nc1ccccc1C(=O)O)c1ccc(-c2ccc(Br)cc2)o1`, the inhibition is 47.2%.

Take `CCN(CC)P(=O)(/C(Cl)=C\Nc1c(C)n(C)n(-c2ccccc2)c1=O)N(CC)CC`: the inhibition is -1.25%.

As to `CCc1cc(C(=O)Nc2nnc(C3CC3)s2)sc1C`, the inhibition is 7.61%.

In the case of `Cc1ccc(NC(=O)CSCC(=O)N2CCOCC2)cc1`, the inhibition was -11.3%.

`COc1ccc(CCN2CC(C(=O)NCCN3CCNC3=O)CCC2=O)cc1` (configuration not stated): the inhibition was -4.1%.

`CC(=O)c1c(C)n([O-])c2ccccc2[n+]1=O`: the inhibition is -13.5%.

For `CC(=O)N1Cc2cc(C(=O)NCc3cccc(F)c3)nc(-c3cccc(C4=CCCCC4)c3)c2[C@H]1CCO`, the inhibition is 24.6%.

With `CC(C)CN(C(=O)CSc1ncnc2sccc12)C1CCS(=O)(=O)C1` (configuration not stated), the inhibition is 4.56%.

For `CCOC(=O)c1cc2cc(OC)ccc2n1C1CCN(C)CC1`, the inhibition is -7.56%.

Regarding `CC1(C(=O)NS(=O)(=O)c2ccc(C#N)cc2)CCN1C(=O)CC1CCCC1` (configuration not stated), the inhibition is 1.67%.

In the case of `CC(NC(=O)CCC(=O)N1CCN(S(=O)(=O)c2ccc(Cl)cc2)CC1)c1ccccc1` (configuration not stated), the inhibition was 4.74%.

With `O=S(=O)(Cc1ccc(Cl)cc1Cl)c1ccc(Cl)cc1`, the inhibition is 12.1%.

With `COCCCNC(=O)CC1C[C@H](C(=O)N2CCCCC2)[C@@]2(CCc3ccccc3)c3[nH]c4ccccc4c3CCN2C1=O` (some centres not stated), the inhibition was 17.5%.

Take `CCOc1ccc(/C(O)=C2\C(=O)C(=O)N(c3ccc(OC)cc3)C2c2ccccc2[N+](=O)[O-])cc1` (configuration not stated): the inhibition is 68.4% (active).

On to `Cc1cc(C)cc(N(CCC#N)C(=O)CN2C(=O)NC3(CCCC3)C2=O)c1`, for which the inhibition was -2.17%.

In the case of `COc1cccc(OC)c1C(=O)Nc1ccc(Cc2ccncc2)cc1`, the inhibition is -17.4%.

`COc1ccc(-n2nnnc2SCC(=O)NCc2cccs2)cc1`: the inhibition is -2.38%.

Regarding `Cc1csc(SCC(=O)Nc2ccc(C)c(S(=O)(=O)N(C)C)c2)n1`, the inhibition was -4.8%.

For `CC(=O)c1cccc(-c2cnc3c(NC=O)cc(-c4ccc(N(C)C)cc4)cn23)c1`, the inhibition is 19.9%.

In the case of `Nc1cccc(OCCCCCOc2cccc(N)c2)c1`, the inhibition was -9.63%.

For `O=C(Nc1cccc(NC(=O)N2CCN(c3ccccc3)CC2)c1)N1CCN(c2ccccc2)CC1`, the inhibition was 86.3% (active).

As for `CSc1nc2nc3c(c(=O)n2[nH]1)CCC3`, the inhibition is -0.44%.

Consider `O=C1NC[C@H](CCCCN2CCN(CCc3ccccc3)C(=O)C2=O)N(CC2CCCCC2)C1=O`, for which the inhibition was -2.45%.

In the case of `Cc1ccc(-c2nc(C#N)c(NCCCn3ccnc3)o2)cc1`, the inhibition was -18.1%.

Turning to `COc1ccc(Nc2cc(Sc3ccc(OC)cc3)ncn2)cc1`, the inhibition is 69.9% (active).

Consider `CC(=O)N1CCN(CC(C)(C)NS(=O)(=O)c2ccc(C)cc2)CC1`, for which the inhibition was 14%.

In the case of `CCOC12CC(C)(C)CC(C)(CC3=C1C(=O)CC(C)(C)C3)C2` (configuration not stated), the inhibition is 76.6% (active).

For `COCCNc1nc2nonc2nc1N1CCCC1c1nccs1` (configuration not stated), the inhibition was -4.57%.

As to `CC(C)C[C@H]1CNC(=O)C(=O)N1C[C@H]1CCCN1C[C@H](Cc1ccc(O)cc1)N1C[C@H](CC(C)C)N(CC2CCCCCC2)C(=O)C1=O`, the inhibition was 1.64%.

Regarding `Cc1cc(NS(=O)(=O)c2ccc(NC(=O)c3cccnc3)cc2)nc(C)n1`, the inhibition is 14.2%.

On to `S=C(NN=Cc1ccccn1)Nc1ccccn1`, for which the inhibition is 105% (active).

For the compound `COc1cc(SC)ccc1C(=O)NNC(=O)C1COc2ccccc2O1` (configuration not stated), the inhibition was -29.7%.

Regarding `COc1cc(C(O)c2nc(-c3cnn(C)c3)cs2)ccc1F` (configuration not stated), the inhibition is -2.28%.

For the compound `O=C(NCc1cccc(C(F)(F)F)c1)c1cccc(S(=O)(=O)N2CCN(Cc3ccccc3)CC2)c1`, the inhibition is 15.4%.

Regarding `CC1(C)SC2C(NC(=O)COc3ccccc3)C(=O)N2C1C(=O)O` (configuration not stated), the inhibition is 1.61% and -29.2%.

For the compound `CCOC(=O)CN(C)S(=O)(=O)c1ccc(-c2cc(C(=O)OC)sc2C(F)(F)F)cc1`, the inhibition is 0.95%.

With `O=C(Cc1ccc(S(=O)(=O)N2CCOCC2)s1)Nc1ccc(Br)c(C(F)(F)F)c1`, the inhibition is 17.8%.

In the case of `CCOc1ccc(-c2c(C)n([O-])c3c([n+]2=O)CCCC3)cc1`, the inhibition was -15.2%.

With `CCCNC(=O)c1c(Cl)cnn1-c1ccc(C)cc1`, the inhibition is -19.4%.

Take `CC(=O)C1=C(C)NC(C)=C(C(C)=O)C1c1cn(-c2ccccc2)nc1-c1cccs1`: the inhibition was -6.98%.

Take `O=C(COC(=O)C1CCCO1)Nc1nc(-c2ccc(F)cc2)cs1` (configuration not stated): the inhibition is -21.9%.

On to `CC1CCCCC1NC(=O)COc1ccc(C#N)cc1` (configuration not stated), for which the inhibition is 2.53%.
